Where “and” joins values, the source holds several entries; their conditions need not be identical. Identical values can stand only once. Hit rate of the full screen: of about 5,500 compounds, about 2,000 (36%) were called active. Another 18% or so got no clear call; they are omitted. Cut-off read from the data, not from the text of the source: active = normalized growth mostly below about 0.91 (no sharp cut-off); inconclusive = no clear call, values can overlap the other calls; inactive = mostly above about 0.92. This is one part of the list.
Assay: chemical genetic growth profiling, strain panel (AID 1159580);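 note: tested at 20 µM; growth read once vehicle control cultures reached saturation at 30 °C; 1 = growth at the plate median or of vehicle wells; lower values mean less growth of the strain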
Details: growth OD

Measured: normalized growth

CCCOc1ccccc1-c1nc2n[nH]nc2c(=O)[nH]1
inactive: S. cerevisiae deletion strains, locus YJL187C, strain SWE1 (second series), stronger effect = lower value 0.992 | S. cerevisiae deletion strains, locus YJL187C, strain SWE1, stronger effect = lower value 1 | S. cerevisiae deletion strains, locus YJR043C, strain POL32, stronger effect = lower value 0.995 | S. cerevisiae deletion strains, locus YJR075W, strain HOC1, stronger effect = lower value 0.979 | S. cerevisiae deletion strains, locus YKL009W, strain mrt4, stronger effect = lower value 1 | S. cerevisiae deletion strains, locus YKL068W, stronger effect = lower value 0.999 | S. cerevisiae deletion strains, locus YKL085W, strain MDH1 (second series), stronger effect = lower value 1 | S. cerevisiae deletion strains, locus YKL085W, strain MDH1, stronger effect = lower value 1 | S. cerevisiae deletion strains, locus YKL160W, strain elf1, stronger effect = lower value 0.974 | S. cerevisiae deletion strains, locus YKL190W, strain CNB1, stronger effect = lower value 1 | S. cerevisiae deletion strains, locus YKR001C, strain vps1, stronger effect = lower value 1.01 | S. cerevisiae deletion strains, locus YKR026C, strain gcn3, stronger effect = lower value 1 | S. cerevisiae deletion strains, locus YKR091W, strain srl3, stronger effect = lower value 1 | S. cerevisiae deletion strains, locus YLL001W, strain dnm1, stronger effect = lower value 0.995 | S. cerevisiae deletion strains, locus YLL026W, stronger effect = lower value 1.01 | S. cerevisiae deletion strains, locus YLL041C, strain sdh2, stronger effect = lower value 0.994 | S. cerevisiae deletion strains, locus YLR027C, strain aat2, stronger effect = lower value 1.01 | S. cerevisiae deletion strains, locus YLR039C, strain RIC1, stronger effect = lower value 1.05 | S. cerevisiae deletion strains, locus YLR058C, strain SHM2, stronger effect = lower value 0.997 | S. cerevisiae deletion strains, locus YLR102C, strain apc9, stronger effect = lower value 1.01 | S. cerevisiae deletion strains, locus YLR221C, strain rsa3, stronger effect = lower value 0.995 | S. cerevisiae deletion strains, locus YLR258W, strain gsy2, stronger effect = lower value 1.03 | S. cerevisiae deletion strains, locus YLR262C, strain YPT6 (second series), stronger effect = lower value 0.997 | S. cerevisiae deletion strains, locus YLR262C, strain YPT6, stronger effect = lower value 1.02 | S. cerevisiae deletion strains, locus YLR268W, strain sec22, stronger effect = lower value 1.01 | S. cerevisiae deletion strains, locus YLR320W, strain mms22, stronger effect = lower value 1.02 | S. cerevisiae deletion strains, locus YLR330W, strain CHS5, stronger effect = lower value 1.01 | S. cerevisiae deletion strains, locus YLR342W, strain FKS1 (second series), stronger effect = lower value 1.04 | S. cerevisiae deletion strains, locus YLR342W, strain FKS1, stronger effect = lower value 1.01 | S. cerevisiae deletion strains, locus YLR357W, strain rsc2, stronger effect = lower value 1.01 | S. cerevisiae deletion strains, locus YLR370C, strain arc18, stronger effect = lower value 0.996 | S. cerevisiae deletion strains, locus YLR371W, strain rom2, stronger effect = lower value 1.02 | S. cerevisiae deletion strains, locus YLR384C, strain iki3, stronger effect = lower value 1 | S. cerevisiae deletion strains, locus YLR418C, strain cdc73, stronger effect = lower value 1.02 | S. cerevisiae deletion strains, locus YML016C, strain PPZ1, stronger effect = lower value 1 | S. cerevisiae deletion strains, locus YML032C, strain rad52, stronger effect = lower value 1.02 | S. cerevisiae deletion strains, locus YML120C, strain ndi1, stronger effect = lower value 0.997 | S. cerevisiae deletion strains, locus YML124C, strain tub3, stronger effect = lower value 1 | S. cerevisiae deletion strains, locus YMR058W, strain fet3, stronger effect = lower value 1.01 | S. cerevisiae deletion strains, locus YMR078C, strain ctf18, stronger effect = lower value 1.01 | S. cerevisiae deletion strains, locus YMR125W, strain sto1, stronger effect = lower value 1.01 | S. cerevisiae deletion strains, locus YMR129W, stronger effect = lower value 1 | S. cerevisiae deletion strains, locus YMR205C, strain PFK2, stronger effect = lower value 1.03 | S. cerevisiae deletion strains, locus YMR223W, strain ubp8, stronger effect = lower value 1.01 | S. cerevisiae deletion strains, locus YMR231W, strain pep5, stronger effect = lower value 1.01 | S. cerevisiae deletion strains, locus YMR307W, strain GAS1, stronger effect = lower value 1.08 and 0.984 | S. cerevisiae deletion strains, locus YNL067W, strain RPL9B, stronger effect = lower value 1 | S. cerevisiae deletion strains, locus YNL071W, strain lat1, stronger effect = lower value 1 | S. cerevisiae deletion strains, locus YNL153C, strain GIM3, stronger effect = lower value 1.04 | S. cerevisiae deletion strains, locus YNL175C, strain NOP13, stronger effect = lower value 1.02 | S. cerevisiae deletion strains, locus YNL197C, strain WHI3, stronger effect = lower value 1.01 | S. cerevisiae deletion strains, locus YNL209W, strain ssb2, stronger effect = lower value 1 | S. cerevisiae deletion strains, locus YNL224C, strain SQS1, stronger effect = lower value 1 | S. cerevisiae deletion strains, locus YNL233W, strain BNI4, stronger effect = lower value 0.995 | S. cerevisiae deletion strains, locus YNL248C, strain rpa49, stronger effect = lower value 0.957 | S. cerevisiae deletion strains, locus YNL250W, strain rad50, stronger effect = lower value 1 | S. cerevisiae deletion strains, locus YNL271C, strain bni1, stronger effect = lower value 1.01 | S. cerevisiae deletion strains, locus YNL298W, strain CLA4, stronger effect = lower value 1.02 | S. cerevisiae deletion strains, locus YNL307C, strain MCK1, stronger effect = lower value 1.02 | S. cerevisiae deletion strains, locus YNL322C, strain KRE1 (second series), stronger effect = lower value 0.998 | S. cerevisiae deletion strains, locus YNR049C, strain mso1, stronger effect = lower value 1 | S. cerevisiae deletion strains, locus YNR052C, strain pop2, stronger effect = lower value 1.01 | S. cerevisiae deletion strains, locus YOL006C, strain TOP1, stronger effect = lower value 1 | S. cerevisiae deletion strains, locus YOL012C, strain htz1 1.16 | S. cerevisiae deletion strains, locus YOL147C, strain pex11, stronger effect = lower value 1.01 | S. cerevisiae deletion strains, locus YOR001W, strain rrp6, stronger effect = lower value 0.971 | S. cerevisiae deletion strains, locus YOR061W, strain CKA2, stronger effect = lower value 1.01 | S. cerevisiae deletion strains, locus YOR069W, strain VPS5, stronger effect = lower value 1 | S. cerevisiae deletion strains, locus YOR070C, strain gyp1, stronger effect = lower value 0.999 | S. cerevisiae deletion strains, locus YOR080W, strain dia2, stronger effect = lower value 1.01 | S. cerevisiae deletion strains, locus YOR083W, strain WHI5 (second series), stronger effect = lower value 1.02 | S. cerevisiae deletion strains, locus YOR083W, strain WHI5, stronger effect = lower value 0.962 | S. cerevisiae deletion strains, locus YOR106W, strain vam3, stronger effect = lower value 0.981 | S. cerevisiae deletion strains, locus YOR136W, strain idh2, stronger effect = lower value 1.01 | S. cerevisiae deletion strains, locus YOR144C, strain elg1, stronger effect = lower value 1.01 | S. cerevisiae deletion strains, locus YOR184W, strain ser1, stronger effect = lower value 1.01 | S. cerevisiae deletion strains, locus YOR265W, strain rbl2, stronger effect = lower value 1 | S. cerevisiae deletion strains, locus YOR270C, strain vph1, stronger effect = lower value 0.98 | S. cerevisiae deletion strains, locus YOR290C, strain snf2, stronger effect = lower value 0.992 | S. cerevisiae deletion strains, locus YOR316C, strain cot1, stronger effect = lower value 1.01 | S. cerevisiae deletion strains, locus YPL051W, strain arl3, stronger effect = lower value 0.991 | S. cerevisiae deletion strains, locus YPL078C, strain atp4, stronger effect = lower value 0.981 | S. cerevisiae deletion strains, locus YPL106C, strain sse1, stronger effect = lower value 1.02 | S. cerevisiae deletion strains, locus YPL240C, strain hsp82, stronger effect = lower value 1.01 | S. cerevisiae deletion strains, locus YPR119W, strain clb2, stronger effect = lower value 1.01 | S. cerevisiae deletion strains, locus YPR141C, strain kar3, stronger effect = lower value 1 | S. cerevisiae deletion strains, locus YPR163C, strain tif3, stronger effect = lower value 1.02 | S. cerevisiae deletion strains, locus YPR167C, strain met16, stronger effect = lower value 1.02 | S. cerevisiae deletion strains, strain wtn01, stronger effect = lower value 1.02 | S. cerevisiae strains, strain wild type, stronger effect = lower value 1.01

From PubChem BioAssay AID1159580 (chemical genetic matrix, 2015)
